Measured values as given in PubChem BioAssay (Tox21).
Results filed as inconclusive are left out. The source made the active and inactive calls. Calls follow the shape of the dose curve; as a rule, active = well fitted curve in the direction sought with a large enough effect in the repeat runs; inconclusive = weak or mixed curves; inactive = no such curve, though single readings can be large; an effect the other way counts as inactive or inconclusive.

Assays:
[1] = Caspase-3/7 induction in CHO-K1 cells by small molecules, qHTS assay (AID 1346980); also: nearly all actives have a fitted effect of over 15% in size; also: potency is read from the fitted curve at half-maximal effect
Summary of the method: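 Luminescent Caspase-Glo 3/7 read (30min, room temperature) quantified apoptosis induction. Cells were wild-type CHO-K1, treated with compound for 17hr at 37 C and 5% CO2.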

[2] = Caspase-3/7 induction in HepG2 cells by small molecules, qHTS cell viability counter screen (AID 1346981); also: nearly all actives have a fitted effect of over 30% in size; also: potency is read from the fitted curve at half-maximal effect; as to activity change, negative = cytotoxicity: series mostly up to about 92 µM
Summary of the method: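 Wild-type HepG2 cells, 2,000/well, settled 5 hr at 37 C, 5% CO2 before compound addition. Viability read by CellTiter-Fluor fluorescence, reagent added after 16 hr compound exposure, then 1 hr at 37C, in the same wells as the caspase read.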

[3] = target: Nuclear receptor subfamily 1 group I member 2 (Homo sapiens) (UniProt O75469); assay: Human pregnane X receptor (PXR) small molecule agonists, qHTS assay (AID 1346982); also: nearly all actives have a fitted effect of over 35% in size; also: potency is read from the fitted curve at half-maximal effect
Nuclear receptor subfamily 1 group I member 2 (Homo sapiens), sequence (O75469 whole entry, looked up): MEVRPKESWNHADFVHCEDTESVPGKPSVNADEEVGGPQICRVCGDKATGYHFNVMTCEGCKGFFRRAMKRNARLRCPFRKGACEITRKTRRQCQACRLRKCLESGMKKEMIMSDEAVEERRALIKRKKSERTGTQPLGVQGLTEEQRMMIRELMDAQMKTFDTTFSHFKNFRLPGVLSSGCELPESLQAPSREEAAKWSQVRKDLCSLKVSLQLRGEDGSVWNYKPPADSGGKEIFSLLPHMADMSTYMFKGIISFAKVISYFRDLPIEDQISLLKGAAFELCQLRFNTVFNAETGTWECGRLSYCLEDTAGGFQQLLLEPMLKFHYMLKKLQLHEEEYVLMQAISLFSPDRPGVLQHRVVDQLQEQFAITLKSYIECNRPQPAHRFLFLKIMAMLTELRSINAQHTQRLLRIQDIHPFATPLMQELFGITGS
Summary of the method: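 PXR-Luc HepG2 reporter cells (CYP3A4-driven luciferase) in 5% charcoal-stripped FBS medium, plated 5 h before compound addition, then treated 24 h at 37C. Luciferase read by ONE-Glo luminescence after 30 min at room temperature.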

[4] = target: Cytochrome P450 2D6 (Homo sapiens) (UniProt P10635); assay: Cytochrome P450 Family 2 Subfamily D Member 6 (CYP2D6) small molecule antagonists: luciferase reporter qHTS assay (AID 1671196); also: nearly all actives have a fitted effect of over 50% in size; also: potency is read from the fitted curve at half-maximal effect; as to activity change, negative = inhibition: series mostly up to about 120 µM
Cytochrome P450 2D6 (Homo sapiens), sequence (P10635 whole entry, looked up): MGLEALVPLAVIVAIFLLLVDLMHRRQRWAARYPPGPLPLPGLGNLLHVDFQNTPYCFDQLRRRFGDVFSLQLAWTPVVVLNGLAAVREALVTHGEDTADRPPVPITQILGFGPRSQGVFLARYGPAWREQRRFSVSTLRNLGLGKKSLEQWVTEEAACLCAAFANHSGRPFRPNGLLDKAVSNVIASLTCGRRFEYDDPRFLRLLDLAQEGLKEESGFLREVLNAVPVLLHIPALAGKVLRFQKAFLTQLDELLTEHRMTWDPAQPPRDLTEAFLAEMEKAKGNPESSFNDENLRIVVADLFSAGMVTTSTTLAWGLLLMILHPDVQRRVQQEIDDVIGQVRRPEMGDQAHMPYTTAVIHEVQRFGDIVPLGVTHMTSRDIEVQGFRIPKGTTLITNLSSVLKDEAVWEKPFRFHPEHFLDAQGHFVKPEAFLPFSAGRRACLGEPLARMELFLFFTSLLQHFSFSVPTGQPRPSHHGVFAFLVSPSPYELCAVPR
Summary of the method: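 Cell-free P450-Glo system: CYP2D6 with proluciferin substrate was pre-incubated with compound for 10 min, then reacted with NADPH regeneration for 1 h at room temperature. Luciferin product was detected after 20 min, and data were reported as relative luminescence units.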

[5] = target: Cytochrome P450 2C19 (Homo sapiens) (UniProt P33261); assay: Cytochrome P450 Family 2 Subfamily C Member 19 (CYP2C19) small molecule antagonists: luciferase reporter qHTS assay (AID 1671197); also: nearly all actives have a fitted effect of over 65% in size; also: potency is read from the fitted curve at half-maximal effect; as to activity change, negative = inhibition: series mostly up to about 120 µM
Cytochrome P450 2C19 (Homo sapiens), sequence (P33261 whole entry, looked up): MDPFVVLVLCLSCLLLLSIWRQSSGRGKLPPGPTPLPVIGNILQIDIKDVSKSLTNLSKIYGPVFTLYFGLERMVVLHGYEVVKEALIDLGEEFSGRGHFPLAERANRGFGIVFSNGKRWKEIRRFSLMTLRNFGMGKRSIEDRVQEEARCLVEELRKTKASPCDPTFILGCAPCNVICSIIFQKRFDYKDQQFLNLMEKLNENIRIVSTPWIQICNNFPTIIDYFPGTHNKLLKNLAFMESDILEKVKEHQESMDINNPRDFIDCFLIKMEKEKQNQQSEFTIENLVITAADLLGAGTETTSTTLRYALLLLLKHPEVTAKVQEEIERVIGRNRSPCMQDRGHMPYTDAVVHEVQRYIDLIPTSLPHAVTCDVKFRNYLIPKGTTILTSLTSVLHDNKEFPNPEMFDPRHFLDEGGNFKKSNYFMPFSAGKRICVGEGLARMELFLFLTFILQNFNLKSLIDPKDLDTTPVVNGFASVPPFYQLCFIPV
Summary of the method: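 Compounds were tested on CYP2C19 activity via proluciferin conversion to luciferin. The 37C, 1 h reaction followed NADPH addition; detection reagent stopped it.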

[6] = target: Cytochrome P450 2C9 (Homo sapiens) (UniProt P11712); assay: Cytochrome P450 Family 2 Subfamily C Member 9 (CYP2C9) small molecule antagonists: luciferase reporter qHTS assay (AID 1671198); also: nearly all actives have a fitted effect of over 50% in size; also: potency is read from the fitted curve at half-maximal effect; as to activity change, negative = inhibition: series mostly up to about 120 µM
Cytochrome P450 2C9 (Homo sapiens), sequence (P11712 whole entry, looked up): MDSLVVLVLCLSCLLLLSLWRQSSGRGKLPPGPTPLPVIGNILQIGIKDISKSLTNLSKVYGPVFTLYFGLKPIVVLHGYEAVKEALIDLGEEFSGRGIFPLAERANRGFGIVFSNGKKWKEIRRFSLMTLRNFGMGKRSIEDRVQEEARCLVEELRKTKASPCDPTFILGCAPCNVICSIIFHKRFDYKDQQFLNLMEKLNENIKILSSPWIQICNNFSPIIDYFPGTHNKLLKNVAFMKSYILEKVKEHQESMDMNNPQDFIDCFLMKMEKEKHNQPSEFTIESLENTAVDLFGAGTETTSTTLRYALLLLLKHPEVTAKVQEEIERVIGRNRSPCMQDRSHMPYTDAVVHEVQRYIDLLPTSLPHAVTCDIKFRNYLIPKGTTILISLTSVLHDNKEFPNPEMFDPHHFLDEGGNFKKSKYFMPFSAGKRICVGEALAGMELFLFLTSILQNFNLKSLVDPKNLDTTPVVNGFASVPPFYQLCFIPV
Summary of the method: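 Enzyme-substrate mix preincubated with compound 10 min at room temperature; reaction started with NADPH regeneration solution, 1 h 37C. Luminescent luciferin product read after 20 min detection reagent.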

[7] = target: Cytochrome P450 1A2 (Homo sapiens) (UniProt P05177); assay: Cytochrome P450 Family 1 Subfamily A Member 2 (CYP1A2) small molecule antagonists: luciferase reporter qHTS assay (AID 1671199); also: nearly all actives have a fitted effect of over 50% in size; also: potency is read from the fitted curve at half-maximal effect; as to activity change, negative = inhibition: series mostly up to about 120 µM
Cytochrome P450 1A2 (Homo sapiens), sequence (P05177 whole entry, looked up): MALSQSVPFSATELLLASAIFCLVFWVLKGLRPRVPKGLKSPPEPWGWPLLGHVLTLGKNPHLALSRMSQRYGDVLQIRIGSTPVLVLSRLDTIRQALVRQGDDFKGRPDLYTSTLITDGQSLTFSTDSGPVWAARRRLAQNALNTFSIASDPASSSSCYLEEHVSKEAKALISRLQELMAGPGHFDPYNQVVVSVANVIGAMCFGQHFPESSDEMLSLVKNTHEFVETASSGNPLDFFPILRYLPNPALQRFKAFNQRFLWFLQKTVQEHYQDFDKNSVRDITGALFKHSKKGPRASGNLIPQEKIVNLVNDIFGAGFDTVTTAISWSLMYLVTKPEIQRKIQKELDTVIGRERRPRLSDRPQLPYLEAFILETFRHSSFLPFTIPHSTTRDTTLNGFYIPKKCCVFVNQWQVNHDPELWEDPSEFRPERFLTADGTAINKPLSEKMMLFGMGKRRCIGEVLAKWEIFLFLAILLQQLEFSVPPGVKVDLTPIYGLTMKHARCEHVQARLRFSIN
Summary of the method: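 P450-Glo CYP1A2 enzyme–proluciferin substrate mix with compound 10 min at room temperature, then NADPH regeneration 1 h at room temperature. Luciferin detection reagent added, luminescence read after 20 min; furafylline positive control.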

[8] = target: Cytochrome P450 3A4 (Homo sapiens) (UniProt P08684); assay: Cytochrome P450 Family 3 Subfamily A Member 4 (CYP3A4) small molecule antagonists: luciferase reporter qHTS assay (AID 1671201); also: nearly all actives have a fitted effect of over 50% in size; also: potency is read from the fitted curve at half-maximal effect; as to activity change, negative = inhibition: series mostly up to about 120 µM
Cytochrome P450 3A4 (Homo sapiens), sequence (P08684 whole entry, looked up): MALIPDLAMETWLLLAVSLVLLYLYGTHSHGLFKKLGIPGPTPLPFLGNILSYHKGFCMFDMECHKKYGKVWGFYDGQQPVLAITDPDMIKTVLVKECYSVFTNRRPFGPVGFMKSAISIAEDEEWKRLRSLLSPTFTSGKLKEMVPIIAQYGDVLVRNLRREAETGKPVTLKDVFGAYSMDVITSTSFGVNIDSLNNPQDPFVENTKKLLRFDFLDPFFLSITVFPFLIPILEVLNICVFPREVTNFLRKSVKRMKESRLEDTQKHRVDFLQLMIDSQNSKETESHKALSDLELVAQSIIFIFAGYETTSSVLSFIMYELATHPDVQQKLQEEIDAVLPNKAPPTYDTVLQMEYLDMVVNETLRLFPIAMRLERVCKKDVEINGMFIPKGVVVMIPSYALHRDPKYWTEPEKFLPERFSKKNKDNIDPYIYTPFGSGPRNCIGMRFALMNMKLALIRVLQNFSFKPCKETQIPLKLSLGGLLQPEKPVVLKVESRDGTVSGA
Summary of the method: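 Compounds in DMSO were pin-transferred onto CYP3A4 enzyme-substrate mix and held 10 min at room temperature. NADPH regenerating solution started the reaction for 1 h; luciferin detection reagent stopped it, and luminescence was read after 20 min.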

[9] = target: Nuclear receptor subfamily 1 group I member 2 (Rattus norvegicus) (UniProt Q9R1A7); assay: Rat pregnane X receptor (rPXR) activation by small molecules, qHTS assay (AID 1346983); conditions: rPXR luciferase reporter cells, One-Glo luminescence, 24 h; max activation: hits give high values; also: nearly all actives have a fitted effect of over 20% in size
Nuclear receptor subfamily 1 group I member 2 (Rattus norvegicus), sequence (Q9R1A7 whole entry, looked up): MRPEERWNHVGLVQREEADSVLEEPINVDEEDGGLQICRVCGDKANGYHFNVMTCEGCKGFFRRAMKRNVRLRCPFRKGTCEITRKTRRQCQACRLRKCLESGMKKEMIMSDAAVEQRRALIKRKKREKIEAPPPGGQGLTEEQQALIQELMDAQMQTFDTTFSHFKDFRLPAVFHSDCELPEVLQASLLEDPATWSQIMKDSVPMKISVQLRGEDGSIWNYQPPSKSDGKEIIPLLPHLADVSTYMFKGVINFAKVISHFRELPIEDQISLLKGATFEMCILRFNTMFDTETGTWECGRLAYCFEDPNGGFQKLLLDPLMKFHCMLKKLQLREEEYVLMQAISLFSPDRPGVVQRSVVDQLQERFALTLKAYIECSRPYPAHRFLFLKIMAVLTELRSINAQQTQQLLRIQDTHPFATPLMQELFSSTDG
Summary of the method: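 Luminescent readout (One-Glo luciferase, 30 min room temperature) followed 24 hr compound treatment at 37 C of rPXR cells plated 2,000 per well and preincubated 5hr; qHTS format with compounds delivered in DMSO.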

[10] = target: Nuclear receptor subfamily 1 group I member 2 (Homo sapiens) (UniProt O75469); assay: CYP3A4 induction through human pregnane X receptor (PXR) by small molecules, qHTS assay (AID 1346984); also: nearly all actives have a fitted effect of over 40% in size
Summary of the method: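 DPX-2 HepG2 cells carrying a PXR response element and CYP3A4-promoter luciferase construct, treated with compounds 24 hr at 37C. Then P450-Glo CYP3A4 Luciferin-IPA substrate (3uM final) for 3 hr at 37C, One-Glo added, luminescence read.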

[11] = target: Nuclear receptor subfamily 1 group I member 2 (Homo sapiens) (UniProt O75469); assay: Human pregnane X receptor (PXR) activation by small molecules, qHTS assay (AID 1346985); also: nearly all actives have a fitted effect of over 40% in size
Summary of the method: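 DPX-2 cells (HepG2 co-transfected with a PXR response element and a CYP3A4-promoter luciferase construct) were seeded at 2,000 per well, rested 5 hr at 37C, then exposed to DMSO-dissolved compounds for 24 hr. Activation was read as luciferase luminescence.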

[12] = target: Voltage-gated inwardly rectifying potassium channel KCNH2 (Homo sapiens) (UniProt Q12809); assay: Human Ether-a-go-go-Related Gene (hERG) channel small molecule antagonists: fluorescence cell-based qHTS assay (AID 1671200); also: nearly all actives have a fitted effect of over 50% in size; also: potency is read from the fitted curve at half-maximal effect;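 as to activity change, negative = inhibition: hERG-expressing U2OS cells given a thallium stimulus after FluxOR II dye loading; series mostly up to about 77 µM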
Voltage-gated inwardly rectifying potassium channel KCNH2 (Homo sapiens), sequence (Q12809 whole entry, looked up): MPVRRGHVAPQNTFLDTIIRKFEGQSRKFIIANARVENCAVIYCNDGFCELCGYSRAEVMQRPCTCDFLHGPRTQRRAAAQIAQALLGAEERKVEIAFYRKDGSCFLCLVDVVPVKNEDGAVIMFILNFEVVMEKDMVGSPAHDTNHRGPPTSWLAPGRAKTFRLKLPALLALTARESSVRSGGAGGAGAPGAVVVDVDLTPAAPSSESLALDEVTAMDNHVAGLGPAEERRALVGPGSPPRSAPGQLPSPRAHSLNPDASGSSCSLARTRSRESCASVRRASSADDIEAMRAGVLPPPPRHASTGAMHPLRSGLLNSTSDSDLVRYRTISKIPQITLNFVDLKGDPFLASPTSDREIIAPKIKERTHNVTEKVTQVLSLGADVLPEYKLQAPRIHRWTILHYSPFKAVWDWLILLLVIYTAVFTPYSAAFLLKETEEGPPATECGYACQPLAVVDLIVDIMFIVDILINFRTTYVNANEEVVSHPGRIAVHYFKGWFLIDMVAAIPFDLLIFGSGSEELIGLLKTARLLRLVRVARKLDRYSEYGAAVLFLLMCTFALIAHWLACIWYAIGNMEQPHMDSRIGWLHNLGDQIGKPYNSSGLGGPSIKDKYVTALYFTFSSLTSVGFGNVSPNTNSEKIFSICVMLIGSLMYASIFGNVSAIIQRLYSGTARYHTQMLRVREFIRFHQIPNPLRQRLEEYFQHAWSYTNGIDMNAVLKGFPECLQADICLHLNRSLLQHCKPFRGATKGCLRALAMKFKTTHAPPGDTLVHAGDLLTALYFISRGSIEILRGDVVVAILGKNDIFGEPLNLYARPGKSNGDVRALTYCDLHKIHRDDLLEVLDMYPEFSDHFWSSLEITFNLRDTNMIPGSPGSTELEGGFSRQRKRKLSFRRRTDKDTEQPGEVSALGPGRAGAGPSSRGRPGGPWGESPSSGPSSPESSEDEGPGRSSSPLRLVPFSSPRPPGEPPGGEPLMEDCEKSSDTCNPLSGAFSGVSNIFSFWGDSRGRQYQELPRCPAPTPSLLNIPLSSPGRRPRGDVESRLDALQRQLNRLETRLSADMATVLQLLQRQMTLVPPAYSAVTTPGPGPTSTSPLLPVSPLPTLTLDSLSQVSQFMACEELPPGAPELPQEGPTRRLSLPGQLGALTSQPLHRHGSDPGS
Summary of the method: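 Channel function was assessed by thallium flux. Cells seeded the previous day and kept at 37 C took up FluxOR II dye over 1 h in the dark at room temperature, then sat another 10 min before stimulation.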
% is scaled to controls: 0 for no effect and ±100 for the full control effect.

CCCCNc1ccc(NCCCC)c2c1C(=O)c1ccccc1C2=O
inactive: caspase-3/7 activation [1] 2.79% [at 19 µM] | activity change, negative = cytotoxicity [2] -16.6% [at 19 µM] | activation [3] 2.95% [at 19 µM] | activity change, negative = inhibition [4] 0.95% [at 23.6 µM] | activity change, negative = inhibition [5] -5.26% [at 23.6 µM] | activity change, negative = inhibition [6] -1.25% [at 23.6 µM] | activity change, negative = inhibition [8] 15.3% [at 23.6 µM]
active: Potency [7] 3.79 µM

O=C1Cc2ccccc2C1
inactive: Potency [1]

O=C(CCN1CCC(c2ccccc2)C1)c1ccc2c(c1)OCCO2 (configuration not stated)
inactive: Potency [1] | Potency [2] | max activation [9] -4.55% | Potency [10] | Potency [11] | Potency [8]
active: Potency [3] 13.3 µM | Potency [4] 2.19 µM

N#CCCOCCC#N
inactive: Potency [1] | Potency [2] | Potency [3] | Potency [4] | Potency [5] | Potency [6] | Potency [7] | Potency [12] | Potency [8]

C/C=C/C(=O)OCC(C)C
inactive: Potency [1] | Potency [2] | Potency [3] | Potency [4] | Potency [6] | Potency [7] | Potency [12] | Potency [8]

CC(=O)Nc1ccc(N=Nc2cc(C)ccc2O)cc1
active: Potency [2] 61.1 µM | Potency [3] 9.69 µM | Potency [4] 63.3 µM | Potency [5] 56.4 µM | Potency [6] 35.6 µM | Potency [7] 31.7 µM
inactive: Potency [1] | Potency [12]

CCOC=C(C(=O)OCC)C(=O)OCC
inactive: Potency [1] | Potency [2] | Potency [3] | Potency [4] | Potency [5] | Potency [6] | Potency [7] | Potency [8]

CN(C/C=C/c1ccccc1)Cc1cccc2ccccc12
inactive: Potency [1] | Potency [2] | Potency [3] | max activation [9] -2.12% | Potency [10] | Potency [8]
active: Potency [5] 3.89 µM | Potency [7] 12.9 µM | Potency [12] 2.39 µM

Nc1ccc2c(S(=O)(=O)O)cccc2c1S(=O)(=O)O
inactive: Potency [1] | Potency [2] | Potency [3] | Potency [4] | Potency [5] | Potency [7] | Potency [12] | Potency [8]

CC1=CC[C@@H](C(C)(C)O)CC1
inactive: Potency [1] | Potency [2] | Potency [3] | Potency [4] | Potency [5] | Potency [6] | Potency [7] | Potency [8]

[Cl][Sc]([Cl])[Cl]
inactive: Potency [1] | Potency [2] | Potency [3] | Potency [4] | Potency [5] | Potency [6] | Potency [7] | Potency [12] | Potency [8]

Clc1cccc(Cl)n1
inactive: Potency [1] | Potency [2] | Potency [3] | Potency [4] | Potency [5] | Potency [6] | Potency [7] | Potency [12] | Potency [8]

C=C(C)C1CCC(C)CC1O (configuration not stated)
inactive: Potency [1] | Potency [2] | Potency [3] | Potency [4] | Potency [5] | Potency [6] | Potency [7] | Potency [12] | Potency [8]

C=C1CC[C@H]2O[C@]2(C)CC[C@@H]2[C@@H]1CC2(C)C
inactive: Potency [1] | Potency [2] | Potency [3] | Potency [5] | Potency [6] | Potency [7] | Potency [12] | Potency [8]

c1ccc2occc2c1
active: Potency [4] 31.7 µM | Potency [6] 35.6 µM | Potency [7] 28.3 µM
inactive: Potency [1] | Potency [2] | Potency [3] | Potency [8]

Cc1cc(F)ccc1-c1cc(N2CC[C@@H](O)[C@H]2CO)ncc1N(C)C(=O)C(C)(C)c1cc(C(F)(F)F)cc(C(F)(F)F)c1
active: Potency [1] 38 µM | Potency [2] 38 µM | Potency [3] 17 µM | Potency [5] 27.8 µM | Potency [6] 22.1 µM | Potency [8] 3.12 µM
inactive: Potency [12]

CCc1cccc(CC)c1
inactive: Potency [1] | Potency [2] | Potency [3] | Potency [4] | Potency [6] | Potency [7] | Potency [8]

CC(C)(C)C1=CC(=O)C(C(C)(C)C)=CC1=O
inactive: Potency [1] | Potency [2] | Potency [12] | Potency [8]
active: Potency [3] 18.8 µM | Potency [5] 6.92 µM | Potency [6] 15.5 µM | Potency [7] 17.4 µM

CC(C=O)c1ccccc1 (configuration not stated)
active: Potency [6] 35.6 µM
inactive: Potency [1] | Potency [2] | Potency [3] | Potency [4] | Potency [12] | Potency [8]

COc1cc(OC)nc(NC(=O)NS(=O)(=O)Nc2ccccc2C(=O)N(C)C)n1
active: Potency [3] 43.3 µM | Potency [6] 31.7 µM | Potency [7] 63.3 µM
inactive: Potency [1] | Potency [2] | Potency [12]

Cc1ccc2sc3cccc(C)c3c2c1
inactive: Potency [1] | Potency [2] | Potency [3] | Potency [5] | Potency [6] | Potency [12] | Potency [8]
active: Potency [7] 2.52 µM

O=C(Nc1ccc([N+](=O)[O-])cc1)Nc1ccc([N+](=O)[O-])cc1 (tested in a mixture with another compound)
inactive: Potency [1] | Potency [2] | Potency [3] | Potency [5] | Potency [6] | Potency [7] | Potency [8]

Nc1ccc(F)c([N+](=O)[O-])c1
inactive: Potency [1] | Potency [2] | Potency [3] | Potency [12] | Potency [8]
active: Potency [5] 89.4 µM

CCC(=O)OC/C=C(\C)CCC=C(C)C
inactive: Potency [1] | Potency [2] | Potency [3] | Potency [4] | Potency [6] | Potency [12] | Potency [8]

O=C1C=CC(=O)N1c1cccc(N2C(=O)C=CC2=O)c1
inactive: Potency [1] | Potency [3] | Potency [8]
active: Potency [2] 61.1 µM | Potency [5] 7.1 µM | Potency [6] 6.33 µM | Potency [7] 15.9 µM
